Laboratory results taken from PubChem BioAssay AID2313 (Broad Institute, 2010).
The campaign covered roughly 22,000 compounds. About 460 (2.1%) were called active. Inconclusive results (about 2%) are left out. The full list was thinned out, with actives kept by preference. A number with no mark means an inactive call.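 Rule for the calls: active = mean inhibition across valid replicates above about 65% (limit read from the data); inconclusive = mean under the limit, yet half or more replicates past it; inactive = the rest.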

Assay: Hedgehog pathway signaling inhibitors, primary screen, luminescence, Shh-LIGHT2 cells, Gli-luciferase (AID 2313);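 note: pathway switched on by Shh-conditioned medium diluted 1 in 25 in low serum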
Conditions: Shh-LIGHT2 Gli-luciferase reporter, 30 h; active compounds read high

SMILES	inhibition
CC(C)c1c(CN(C)C(C)Cc2ccccc2)n(C)n(-c2ccccc2)c1=O (stereo not given)	-38.5%
CC(C)Nc1nc(Cl)nc(NC(C)C)n1	-55.8%
CCCCC/C=C\C/C=C\C/C=C\CCCCCCC(=O)NCCO	-2.94%
CCCCCCCCCCCCCC(=O)O[C@@H]1[C@@H](C)[C@@]2(O)[C@@H](C=C(CO)C[C@]3(O)C(=O)C(C)=C[C@@H]23)[C@@H]2C(C)(C)[C@]12OC(C)=O	87% (active)
CC(C)[C@@]1(NC(=O)[C@@H]2CC3c4cccc5[nH]cc(c45)C[C@H]3N(C)C2)O[C@@]2(O)[C@@H]3CCCN3C(=O)[C@H](Cc3ccccc3)N2C1=O (stereo not given in full)	21.5%
CCCCC/C=C\C/C=C\C/C=C\C/C=C\CCCCCC(=O)NCCO	-36.6%
COC(/C=C/CC/C=C/C(=O)O)C(O)C(C)C(O)/C(C)=C/C(C)C(=O)CCCC1CC(=O)NC(=O)C1 (stereo not given)	-22.8%
COc1c(C(C)C)cc2c(c1O)[C@@]1(C(=O)O)CCCC(C)(C)C1CC2 (stereo not given in full)	-14.7%
CN(C)C(=O)Oc1cc(OC(=O)N(C)C)cc(C(O)CNC(C)(C)C)c1 (stereo not given)	33.4%
CC=C1CN2C3CC1C1(C(=O)OC)C2CC2(c4ccccc4N(C)C32)C1O (stereo not given)	11.9%
O=C(c1ccccc1)C12CN3CN(CN(C3)C1)C2	-5.62%
C=CC(C)(C)c1cc2cc3c(cc2oc1=O)O[C@H](C(C)(C)O)C3	-36.2%
C[C@@H]1O[C@@H](O[C@@H]2C=C3CC[C@@H]4C(C[C@@H](O)[C@]5(C)[C@@H](c6ccc(=O)oc6)CC[C@]45O)[C@@]3(C)CC2)[C@H](O)[C@H](O)[C@H]1O[C@@H]1O[C@H](CO)[C@@H](O)[C@H](O)[C@H]1O (stereo not given in full)	-37.6%
c1ccc2c(c1)[I+]c1ccccc1-2	88.8% (active)
C[C@H]1CCC/C=C/C2C[C@H](O)C[C@H]2[C@H](O)/C=C\C(=O)O1 (stereo not given in full)	107% (active)
